Hits are enriched below; roughly 2.4% of the tested compounds scored in any of these assays.
A549 viability: kills or reduces viability of A549 cells in Nrf2 counter-screen; hit rate 0.16% among 390,000; A549 ARE-Fluc cells, CellTiter-Fluor viability, 18-24 h; Potency, µM (highest dose often 46 µM), for inactives: at the top dose activity change, negative = cytotoxicity, actives largely listed as inhibitors; AID 504648; further: on the % scale 0 is the no-effect control and ±100 the full control effect
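Cytotoxicity counterscreen: CellTiter-Fluor fluorescence was measured in A549 ARE_Fluc cells after 18-24 h of compound exposure in a concentration series. The subsequent BugLite luminescent read reports ARE-luciferase activity.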
Nrf2 block: inhibitors of Nrf2 signaling; Potency, µM (series often up to 46 µM), for the others: at the highest dose activity change, negative = inhibition, most hits filed as inhibitors; hit rate 2.1% among 360,000; A549 ARE-Fluc reporter, luciferase luminescence, 18-24 h; further: on the % scale 0 is the no-effect control and ±100 the full control effect; nearly all actives have a fitted effect of over 60% in size
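Concentration-response testing used A549 ARE_Fluc cells at 5000 cells/well. Following an 18-24 h compound incubation, viability was read by fluorescence (Ex 405/Em 525) and luciferase output by luminescence.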
Epigenetic reg: regulators of epigenetic silencing causing reporter derepression in mouse cells. murine LDR cells, GFP reporter derepression, 30 h. hit rate 0.2% among 280,000. Potency, µM (highest dose often 53.9 µM), inactives show at the top dose GFP activation, most hits filed as activators; further: % of control where 0% means no effect; nearly all actives have a fitted effect of over 60% in size
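In this reporter-derepression format, murine cells bearing a silenced integrated CMV-GFP locus incubate with test compound (30 h, 37 C), then are washed and imaged; fluorescent objects of 20–120 um count as induced cells.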
Nrf2 ARE act: activators of Nrf2 (ARE) signaling | AREc32 ARE-luciferase reporter (MCF7-derived line), luminescence, 24 h | Potency, µM (doses to about 46.1 µM), without a hit: top-dose activation, usual class: activators | hit rate 0.31% among 410,000; further: % of control where 0% means no effect; nearly all actives have a fitted effect of over 65% in size
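Cells of the AREc32 ARE-luciferase line are plated in OPTI-MEM containing 5% FBS and left overnight at 37 deg C. Compounds are pinned in, incubation continues 24 hr, and firefly luciferase signal is then measured.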
PINK1 expr mod: PINK1 expression modulation; hit rate 0.2% among 410,000; PINK1 immunofluorescence, high-content cytometry, 24 h; Potency, µM (highest dose often 76.6 µM), for the others: at the top dose activation (PINK1 increase), hits mostly activators; active means well fitted activation curve with a large enough effect; inconclusive means small, poorly fitted or top-dose-only effect; cell line not stated here; further: % of control where 0% means no effect; nearly all actives have a fitted effect of over 65% in size
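A stable cell line was treated with compounds at 5 concentrations for 24 hours, with CCCP as control. PINK1 levels and mitochondrial localization were measured by immunofluorescence with mitochondrial, cell and nuclear markers after fixation, read by laser-scanning cytometry.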
An asterisk follows results filed as active; ? = inconclusive; nt = no result given; [ ] = dose if it differs, or a comment. Unless noted, the call rests on the fitted dose curve; in most records, active means well fitted curve in the direction sought with a large enough effect; inconclusive means small, poorly fitted or top-dose-only effect, or another doubt; inactive means no such curve, though single readings can be large; an effect the other way counts as inactive or inconclusive. Potency means the concentration at half of the fitted maximal effect.

SMILES	A549 viability	Nrf2 block	Epigenetic reg	Nrf2 ARE act	PINK1 expr mod
CSc1nsc(SC)c1NC(=O)Nc1ccccn1	-13%	nt	0%	10µM*	-2%[38.3 µM]
CCCCOc1ccc(CNC(=O)CCCN2C(=O)CSc3c2c(C)nn3-c2ccccc2)cc1	-13%	29µM*	1%	0%	8%
C=CCNC(=S)Nc1ccc(Br)cc1F	0%	23µM*	0%	3%	9%
Cc1c(P(=S)(c2ccccc2)c2ccccc2)c2ccccc2n1C(=O)Cc1ccccc1	6%	4%	nt	nt	nt
C/C(O)=C\c1nc2ccccc2oc1=O	-6%	-8%	15%	16µM*	-2%
COc1ccc(Cl)cc1NC(=O)c1cc2ccccn2n1	13%	?	-1%	5.6µM*	7%
COc1cc(-c2ccc3ncnc(NCCc4cnc[nH]4)c3c2)cc(OC)c1OC	9%	?	nt	nt	nt
CCn1c(SCC(=O)N/N=C/C=C\c2ccco2)nc2ccccc21	0%	?	-1%	3.5µM*	0%
Cc1ccc(-c2nnc(Nc3ccc(CC(N)=O)cc3)c3ccccc23)cc1	-2%	-6%	-2%	5%	-2%[38.3 µM]
CCC(=O)Nc1ccc(S(=O)(=O)N2CCc3ccccc32)cc1	?	2%	nt	-1%	5%
CC(C)(C)c1csc(NC(=O)c2ccncc2)n1	-17%	16µM*	-4%	3%	2%
COc1ccccc1C=C1SC(=S)NC1=O	-17%	-2%	nt	0%	0%
Cc1ccc(S(=O)(=O)C2(S(=O)(=O)c3ccc(C)cc3)CC2)cc1	-15%	23µM*	-1%	3%	1%
NS(=O)(=O)c1cccc(NC(=O)c2ccccc2NS(=O)(=O)c2ccc(F)cc2)c1	2%	3%	nt	0%	1%
CC1CC(C)CN(S(=O)(=O)c2ccc(Oc3ccc([N+](=O)[O-])cc3)cc2)C1 (configuration not stated)	12%	23µM*	0%	0%	0%
CCc1nnc(NC(=O)CCC(=O)N2CCN(Cc3ccc(Cl)cc3)CC2)s1	-15%	23µM*	1%	0%	-2%
COc1ccc(C=C2SC(=S)NC2=O)c(OC)c1OC	15µM*	?	nt	22%	-3%
COc1ccc(Cn2cccc(NC(=O)Nc3cccc(OC)c3)c2=O)cc1	?	5.2µM*	-2%	0%	-1%
Cn1nc(C(C)(C)C)cc1C(=O)NNC(=O)c1ccc(C(F)(F)F)cc1	13%	21µM*	-1%	2%	3%
CCN1CCc2nc3sc(C(=O)c4ccccc4)c(N)c3cc2C1	-20%	?	11%	9%	12%
Cc1nn(Cc2ccc(Cl)c(Cl)c2)c(C)c1NC(=O)c1cc(CC(C)C)on1	?	8.2µM*	0%	3%	10%
COc1ccc(N(C(=O)c2cccc(C)c2)S(=O)(=O)c2ccc(C)cc2)cc1	7%	-5%	0%	0%	1%
COc1ccc(CNC(=O)Cn2c(=O)c3cccn3c3ccccc32)cc1	0%	12µM*	0%	0%	5%
COc1ccc(N(Cc2ccccc2)C(=O)c2nc(SC)ncc2Cl)cc1	-14%	?	2%	13%	2%
CSc1ccc(NC(=O)Nc2cccn(Cc3ccccc3)c2=O)cc1	?	12µM*	-1%	3%	-1%
SMILES	A549 viability	Nrf2 block	Epigenetic reg	Nrf2 ARE act	PINK1 expr mod
COc1ccc(C2CC(c3ccccc3)Oc3cc(C)c(Cl)c(C)c32)cc1 (configuration not stated)	9%	4%	nt	nt	nt
COC(=O)c1ccccc1NC(=O)C1CC(c2ccc(F)cc2)=NO1 (configuration not stated)	-7%	4.1µM*	-1%	2%	4%[38.3 µM]
CCc1cc2c(cc3c(=O)n(CC(=O)NC4CCC(C)CC4)nc(CC)n32)s1 (configuration not stated)	1%	?	0%	8%	1%
CC#C[C@]1(O)CC[C@H]2C3CCC4=CC(=O)CCC4=C3[C@@H](c3ccc(N(C)C)cc3)C[C@@]21C (some centres not stated)	nt	nt	4%	nt	nt
O=C(Nc1ncc(Cc2ccccc2Cl)s1)c1ccc([N+](=O)[O-])cc1	4%	-14%	-1%	0%	5%
COc1ccccc1-n1c(-c2ccccc2)c[nH]c1=S	13%	-1%	0%	0%	5%
Cc1cccc(CNC(=O)c2cnn(-c3ncc(C)c(-c4ccc(F)cc4)n3)c2C)n1	nt	nt	nt	nt	0%
Cc1ccc(-c2csc3nnc(SCC(=O)Nc4nsc(-c5ccccc5)n4)n23)cc1	1%[1.84 µM]	21µM*	-2%	4%	-3%[38.3 µM]
Cc1ccc(C)c(N2CCN(C(=O)c3ccc(CS(=O)Cc4ccc(Cl)cc4)o3)CC2)c1 (configuration not stated)	?	21µM*	nt	0%	4%
COc1ccc(OC)c(CCNc2nc3cc(OC)c(OC)cc3c3nc(-c4cccnc4)nn23)c1	4%	9%	1%	0%	2%
COc1ccc(CNc2cccc3[nH]c(C(F)(F)F)nc23)cc1OC	-10%	?	nt	2%	25µM*
COc1ccc(C2Oc3ccccc3C(=O)N2Cc2ccccc2)cc1COc1ccc(NC(C)=O)cc1 (configuration not stated)	-10%	?	nt	nt	nt
Clc1cccc(CON/C=N/c2ncnc3sccc23)c1	-4%	16µM*	-1%	-1%	2%
COc1cc2oc3ccccc3c2cc1N(CC(=O)N(C)C)S(=O)(=O)c1ccccc1	0%	17%	-1%	0%	0%
CC1CCc2nc3ccccc3c(C(=O)OCC(=O)NC3CCS(=O)(=O)C3)c2C1 (configuration not stated)	-1%	6%	-2%	0%	-1%
Cc1ccc(-c2noc(CCC(=O)NCC3CCCO3)n2)cc1 (configuration not stated)	-19%	?	-3%	0%	5%[38.3 µM]
CCn1c(=O)cc(OCC(=O)N2CCN(c3ccc(C)cc3)C(C)C2)c2ccccc21 (configuration not stated)	-11%	?	0%	-1%	1%
Cc1ccc(C)c(CSc2nnc(C)n3c2cc2sccc23)c1	-1%	26µM*	-3%	1%	1%
CCN(CC)C(=O)C1=C(C)Nc2nc3ccccc3n2C1c1ccc(Br)cc1 (configuration not stated)	3%	-5%	-2%	-1%	2%
COc1ccc(-c2c(C#Cc3ccc(N(C)C)cc3)c3ccccc3n2C)cc1	-1%	?	nt	-1%	18µM*

Assay outcomes as filed in PubChem BioAssay.
